Screens as filed in PubChem BioAssay.
Rows were chosen to be rich in hits. Some 4.7% of all compounds tested hit in one or more screens of this group.
tim23-1 inh: growth inhibitors of tim23-1 mutant yeast, primary screen, luminescence, uHTS; S. cerevisiae tim23-1 growth, BacTiter-Glo luminescence, 24 h; inhibition, % at 20 µM; 330,000 tested, 1.3% active; AID 463212, 2010;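 active = growth inhibition of the mutant yeast at or above 50%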;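 also: temperature-sensitive mutant grown at 25 °C; plate controls were DMSO-treated mutant yeast for no effect and medium wells lacking yeast for full effect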
PfHsp90 yeast 2: growth inhibition of PfHsp90-expressing yeast, primary screen, antimalarial PfHsp90 inhibitor project, S. cerevisiae, BacTiter-Glo luminescence, single point, set 2; 310,000 tested, 0.32% active; inhibition, % at 9.4 µM; BacTiter-Glo ATP, 48 h; yeast lacking PDR1 and PDR3 efflux regulators;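 active = every replicate shows inhibition above about 80%, whatever the replicate mean, limit read from the data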;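 also: 0% = DMSO neutral controls and 100% = 20 µM radicicol positive controls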
SKKanGAS inh: S. pyogenes SKKanGAS growth inhibitors in kanamycin, primary screen, streptokinase expression inhibitor project, SKKanGAS strain, BacTiter-Glo luminescence. 6 h. inhibition, % at 7.5 µM. 300,000 tested, 1.3% active. AID 1662, 2009;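 active = mean replicate score, as percent of positive control median, at least 50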;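 also: strain carries kanamycin resistance gene driven by streptokinase promoter and grows in 40 µg/ml kanamycin; loss of luminescence reflects streptokinase promoter inhibition or plain growth inhibition; 0% = median of DMSO wells and 100% = positive control at its reference dose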
tim10-1 inh: growth inhibitors of tim10-1 mutant yeast, primary screen, luminescence, uHTS; 330,000 tested, 2.2% active; inhibition, % at 20 µM; AID 463190, 2010; S. cerevisiae tim10-1 ts strain growth, BacTiter-Glo, 24 h;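 active = inhibition of at least 40%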;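 also: mutant grown at 25 °C; 0% = DMSO wells with yeast and 100% = wells holding no yeast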
Calb FLC: C. albicans growth inhibition with fluconazole, primary screen, CaCi-2 strain, Alamar Blue fluorescence; C. albicans CaCi-2 (fluconazole-resistant clinical isolate) + fluconazole, 48 h; growth inhibition, % (no concentration beside the values); 300,000 tested, 0.57% active; AID 1979, 2009;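 active = growth inhibition above about 58% in most replicates, limit read from the data, passing the limit was not always enough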;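 also: all wells also contain fluconazole at 8 µg/ml as a sub-toxic cotreatment; 0% = median of DMSO wells and 100% = median of geldanamycin control wells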
TIM10 inh: growth inhibitors of isogenic TIM10 control yeast, primary screen, counter-screen for tim10-1 yeast inhibitor project, luminescence, uHTS. S. cerevisiae TIM10 strain growth, BacTiter-Glo luminescence, 24 h. 330,000 tested, 1.4% active. inhibition, % at 10 µM;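 active = inhibition of 40% or more at the single tested concentration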;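 also: wild-type TIM10 isogenic control strain grown at permissive 25 °C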
tim10-1 confirm: growth inhibitors of tim10-1 mutant yeast, confirmation, single concentration, luminescence, S. cerevisiae; S. cerevisiae tim10-1 ts strain growth, BacTiter-Glo, 24 h; 7,400 tested, 56% active; AID 463213, 2010; shares compounds with tim10-1 inh; inhibition, % at 20 µM;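 active = inhibition of yeast growth at or above a set limit in either of two repeat tests at 20 µM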;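 also: tim10-1 mutant grown at permissive 25 °C to find synthetic lethal compounds; 0% = DMSO yeast wells and 100% = medium wells without yeast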
The depositor's hits bear a star; ? = inconclusive; . = no result given.

SMILES	tim23-1 inh	PfHsp90 yeast 2	SKKanGAS inh	tim10-1 inh	Calb FLC	TIM10 inh	tim10-1 confirm
COc1ccc(/C=N/c2c(-c3ccc(OC)cc3)nc3n2CCS3)cc1	45	-10	5	40*	-3	6	0
COc1ccc(NC(=O)c2c(-c3ccccc3)noc2C)c(OC)c1	15	-31	-5	26	-10	9	.
CCCOc1ccc(Cc2nn3c(=O)/c(=C/c4ccco4)sc3nc2=O)cc1	24	-40	-2	20	17	20	.
Cc1cc(/C=N/NC(N)=S)c(C)n1-c1ccc(Cl)c(Cl)c1	-23	-47	-16	9	-20	-5	.
COC(=O)[C@]1(CC(C)C)N[C@H](c2ccc(-c3ccc(Cl)c(Cl)c3)cc2)[C@@H]2C(=O)N(C)C(=O)[C@@H]21	28	-7	21	24	-8	29	.
CCOC(=O)c1ccc(N2C(=O)CC(N3CCC(Nc4ccc(F)cc4)CC3)C2=O)cc1 (stereo not given)	15	128*	-5	57*	16	35	50*
CCCCN=c1scc(-c2ccc3c(c2)NC(=O)CO3)n1N=C1CCCC1	22	.	9	44*	-7	32	7
O=C(COc1ccccc1)NNc1nc2c(F)cc(F)cc2s1	6	-23	-8	-3	6	12	.
Oc1ccc(Br)cc1/C=N/n1cnc2ccccc21	33	18	5	42*	-52	34	24
CCOC(=O)C1(CCc2ccccc2)CCN(C(=O)CCc2cnn(C)c2)CC1	27	-19	-16	42*	-10	15	30*
Cc1ccc(O)c(C2=Nc3ccccc3N=C(c3cccc([N+](=O)[O-])c3)C2)c1	3	-10	6	40*	1	14	18
CCOC(=O)Nc1ccc2c(COC(=O)C(NS(=O)(=O)c3ccc(Cl)cc3)C(C)O)cc(=O)oc2c1 (stereo not given)	0	.	.	-5	.	-4	.
CCn1c(COc2cccc(C)c2)nnc1SCC(=O)CC(=O)Nc1ccccc1OC	21	3	.	48*	2	19	13
Cc1cc(NC(=O)c2sccc2C)n(-c2nc3ccccc3[nH]2)n1	44	58	63*	49*	22	21	24
O=C(/C=C/c1ccc([N+](=O)[O-])cc1)NCCc1ccccc1	5	7	-23	2	-45	-14	.
CCOC(=O)C1(S(=O)(=O)c2ccccc2)CCN(Cc2ccc(Cl)cc2)CC1	43	23	0	48*	6	24	20
CCn1nc(C)c(C(=O)Nc2cc(Oc3ccc(Cl)cc3)cc([N+](=O)[O-])c2)c1C	44	.	22	49*	13	40	36*
Cc1cc(NC(=O)c2cccs2)n(-c2nc3ccccc3[nH]2)n1	-26	15	-12	24	4	21	.
COc1ccc(S(=O)(=O)N2CCC3(CC2)CC(=O)c2ccccc2O3)cc1OC	-9	-5	-13	-2	11	-14	.
Cc1c(C(=O)/C=C/c2cccs2)oc2ccc(F)cc12	31	-24	-8	45*	-7	30	38*
OC1CCCN(c2c3c(nc4cc(-c5cccc(Cl)c5)nn24)CCC3)C1 (stereo not given)	21	-16	10	33	-2	-23	.
O=c1c2c([nH]n1-c1ccccc1)CCCC2	39	-32	-6	46*	?	20	27
CC(C)(C)c1nnc(N/N=C/c2ccccc2)n(N)c1=O	-17	-6	10	11	0	-22	.
Cc1cc2c(cc1C)C(c1cc(Br)ccc1F)CC(=O)N2 (stereo not given)	25	22	0	45*	-12	9	28
O=C(COc1ccccc1)NCC(c1ccco1)N1CCN(c2ccc(F)cc2)CC1 (stereo not given)	47	.	7	41*	-6	25	29
SMILES	tim23-1 inh	PfHsp90 yeast 2	SKKanGAS inh	tim10-1 inh	Calb FLC	TIM10 inh	tim10-1 confirm
O=[N+]([O-])c1cccc2ccc(/C=C/c3ccc(Cl)cc3)nc12	1	6	3	21	22	3	.
C/C(=N\NC(=S)Nc1c(C)cccc1C)c1cc2ccccc2o1	10	-7	-3	42*	7	37	28
CC1CCN(c2ccccc2NC(=S)NC(=O)C(C)(C)C)CC1	44	2	58*	49*	2	35	33*
CC(C)(C)c1ccc(C(=O)N/N=C/c2ccc(OCCCF)cc2)cc1	-2	-4	0	-9	-4	-13	.
CSc1nc2nccc(/C=C\c3ccccc3)n2n1	34	12	3	53*	67	24	38*
Cc1ccc(C(=O)Nc2nc3ccc(S(C)(=O)=O)cc3s2)o1	44	.	12	44*	-4	26	38*
Cc1cccc2nc(-c3cccnc3)c(NCCC(C)C)n12	40	-61	4	46*	-26	23	40*
Cc1ccc(S(=O)(=O)Nc2c(C)ccc3nsnc23)cc1	33	8	0	42*	-1	-5	14
CCOc1ccc(/C=C/C(=O)c2cc(Br)ccc(=O)c2O)cc1	.	21	.	.	.	.	.
O=C(NNC(=S)Nc1cccc(Cl)c1)c1ccccc1OC(F)F	33	-9	-7	43*	?	4	28
CO/N=C/c1ccc(N2CCN(C(=O)c3cccc(C(F)(F)F)c3)CC2)c([N+](=O)[O-])c1	28	-16	10	41*	17	27	26
O=S(=O)(O)c1cc(Cl)cc(N=Nc2ccc(O)cc2O)c1O	.	10	.	.	.	.	.
Cc1ccc(S(=O)(=O)N(Cc2ccccc2)c2ccccc2C(=O)NCc2cccnc2)cc1	24	-1	4	41*	6	14	8
CC(C)Cc1nc(N2CCN(C(=O)c3ccccc3)CC2)c(C#N)c2c1CCC2	39	21	7	10	6	19	.
N/C(=N\OC(=O)c1ccc(F)cc1)c1ccc(Br)cc1	29	.	1	57*	-9	34	46*
CCC(C)Nc1cc(C)c(C#N)c2nc3ccccc3n12 (stereo not given)	12	15	11	24	1	16	.
Cc1ccc2c(c1)c(N=NC(N)=S)c(O)n2Cc1ccccc1	-7	-11	-6	9	-44	-8	.
